{"source": "PubChem BioAssay AID720597", "about": "(Broad Institute, 2013)", "note": "Results with a measured potency or affinity are listed apart. The source made the active and inactive calls.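 The calls were made as follows: active = fitted half-maximal dose no more than twice the top valid tested dose, for compounds that lower signal; inconclusive = fit invalid, or curve flat with activity between -70 and -30; inactive = potency past limit, curve flat within ±30, or signal increasing.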", "data": [{"biological_target": "NAD-dependent protein deacylase sirtuin-5, mitochondrial (Homo sapiens) (UniProt Q9NXA8)", "sequence (Q9NXA8 whole entry, looked up)": "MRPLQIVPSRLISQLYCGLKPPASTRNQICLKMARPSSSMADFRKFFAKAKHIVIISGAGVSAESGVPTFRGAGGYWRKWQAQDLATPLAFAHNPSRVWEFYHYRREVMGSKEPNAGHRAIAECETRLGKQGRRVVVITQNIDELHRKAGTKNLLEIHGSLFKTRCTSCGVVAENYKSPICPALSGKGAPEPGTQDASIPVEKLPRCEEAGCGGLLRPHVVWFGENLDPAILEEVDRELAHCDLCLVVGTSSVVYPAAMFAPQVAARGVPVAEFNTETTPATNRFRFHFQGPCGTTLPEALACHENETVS", "test": "blockers of sirtuin-5 peptide desuccinylation – biochemical, fluorescence imaging, cherry-pick, set 6, dose response (AID 720597);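 also: lower AMC signal can also come from blocking the trypsin step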", "settings": "Purified SirT5, succinyl-peptide-AMC/trypsin fluorescence; series mostly up to 15 µM", "values": [{"smiles": "C[C@@H]1CN([C@@H](C)CO)C(=O)c2cc(NC(=O)CCN3CCOCC3)ccc2O[C@H]1CN(C)Cc1ccc(C(F)(F)F)cc1", "outcome": "inactive"}, {"smiles": "O=C(Nc1ccccc1)N1C[C@@H]2[C@H](c3ccccc31)[C@@H](CO)N2CC1CCCC1", "outcome": "inactive"}, {"smiles": "C[C@H]1CN([C@@H](C)CO)S(=O)(=O)c2ccc(C#Cc3ccc(F)cc3)cc2O[C@H]1CN(C)C(=O)NC1CCCCC1", "outcome": "inactive"}, {"smiles": "CC1C(=O)N2CCCc3cc(S(=O)(=O)N4CCCC4)cc1c32", "note": "(centres undefined)", "outcome": "inactive"}, {"smiles": "CCCC#Cc1ccc2c(c1)O[C@H](CN(C)Cc1ccccc1)[C@@H](C)CN([C@H](C)CO)S2(=O)=O", "outcome": "inactive"}, {"smiles": "CN(C)c1ccc2c(c1)[C@H]1C[C@H](CC(=O)NCc3ccc(Oc4ccccc4)cc3)O[C@H](CO)[C@H]1O2", "outcome": "inactive"}, {"smiles": "COc1ccc(S(=O)(=O)N(C)C[C@@H]2OCCCC[C@@H](C)Oc3ccc(NS(=O)(=O)c4ccc(F)cc4)cc3C(=O)N([C@@H](C)CO)C[C@@H]2C)cc1", "outcome": "inactive"}, {"smiles": "CCCC#Cc1ccc([C@H]2[C@H](CO)N3CCCCN(S(=O)(=O)Cc4ccccc4)C[C@@H]23)cc1", "outcome": "inactive"}, {"smiles": "Cc1ccccc1S(=O)(=O)N(C)C[C@H]1OCc2ccccc2-c2c(n(C)c3ccccc23)C(=O)N([C@@H](C)CO)C[C@@H]1C", "outcome": "inactive"}, {"smiles": "C[C@@H]1CN([C@H](C)CO)C(=O)Cc2cc(NS(=O)(=O)c3ccc(Cl)cc3)ccc2O[C@H]1CN(C)Cc1ccc(Oc2ccccc2)cc1", "outcome": "inactive"}, {"smiles": "CNC[C@H]1Oc2ccc(NC(=O)Nc3ccc(F)cc3)cc2CC(=O)N([C@H](C)CO)C[C@@H]1C", "outcome": "inactive"}, {"smiles": "COc1cccc(NC(=O)N(C)C[C@@H]2Oc3cc(C#Cc4ccccc4)ccc3S(=O)(=O)N([C@H](C)CO)C[C@H]2C)c1", "outcome": "inactive"}, {"smiles": "COc1ccc(S(=O)(=O)Nc2ccc3c(c2)C(=O)N([C@@H](C)CO)C[C@H](C)[C@@H](CN(C)Cc2ccc(C(F)(F)F)cc2)OCCCC[C@H](C)O3)cc1", "outcome": "inactive"}, {"smiles": "Cc1ccc(S(=O)(=O)N(C)C[C@H]2OCCCC[C@H](C)Oc3ccc(NS(=O)(=O)c4ccc(Cl)cc4)cc3C(=O)N([C@H](C)CO)C[C@@H]2C)cc1", "outcome": "inactive"}, {"smiles": "Cc1noc(C)c1NC(=O)Nc1cccc2c1O[C@@H](CN(C)Cc1ccc(Oc3ccccc3)cc1)[C@@H](C)CN([C@H](C)CO)C2=O", "outcome": "inactive"}, {"smiles": "O=C(NCC[C@@H]1CC[C@@H](NS(=O)(=O)c2cccc(F)c2)[C@H](CO)O1)C1CCOCC1", "outcome": "inactive"}, {"smiles": "C[C@@H]1CN([C@H](C)CO)C(=O)c2cc(NC(=O)CCC(F)(F)F)ccc2O[C@H]1CN(C)Cc1ccc(Oc2ccccc2)cc1", "outcome": "inactive"}, {"smiles": "COc1ccc(NC(=O)N(C)C[C@H]2Oc3cc(C#CCC(C)C)ccc3S(=O)(=O)N([C@H](C)CO)C[C@H]2C)cc1", "outcome": "inactive"}, {"smiles": "CCCC#Cc1ccc2c(c1)[C@@H]1[C@@H](CCN1S(=O)(=O)c1ccccc1C)[C@@H](CO)N2", "outcome": "inactive"}, {"smiles": "CN(C)C(=O)[C@H]1[C@H](CO)[C@H]2Cn3c(ccc(-c4ccc(F)cc4)c3=O)[C@@H]1N2CCc1ccccc1", "outcome": "inactive"}, {"smiles": "C[C@@H]1CN([C@H](C)CO)C(=O)c2cc(NC(=O)Cc3ccccc3)ccc2O[C@@H]1CN(C)Cc1ccc(Oc2ccccc2)cc1", "outcome": "inactive"}, {"smiles": "C[C@@H]1CN([C@@H](C)CO)C(=O)c2cccc(NC(=O)c3ccncc3)c2O[C@H]1CN(C)S(C)(=O)=O", "outcome": "inactive"}, {"smiles": "CO[C@H]1CN(C)C(=O)c2ccc(NC(C)=O)cc2OC[C@H](C)N(Cc2nccs2)C[C@@H]1C", "outcome": "inactive"}, {"smiles": "C[C@H](CO)N1C[C@H](C)[C@@H](CN(C)S(=O)(=O)c2ccc(F)cc2)Oc2cc(C3=CCCCC3)ccc2S1(=O)=O", "outcome": "inactive"}, {"smiles": "COc1ccccc1-c1ccc2c(c1)O[C@@H](CN(C)Cc1ccc3c(c1)OCO3)[C@H](C)CN([C@@H](C)CO)S2(=O)=O", "outcome": "inactive"}, {"smiles": "Cc1noc(C)c1S(=O)(=O)N(C)C[C@@H]1OCCCC[C@@H](C)Oc2ccc(NC(=O)Nc3cccc4ccccc34)cc2C(=O)N([C@H](C)CO)C[C@@H]1C", "outcome": "inactive"}, {"smiles": "C[C@@H]1CN([C@@H](C)CO)S(=O)(=O)c2ccc(C#Cc3cccc(F)c3)cc2O[C@@H]1CN(C)S(=O)(=O)c1ccccc1F", "outcome": "inactive"}, {"smiles": "Cc1ccc(S(=O)(=O)Nc2ccc3c(c2)C(=O)N([C@H](C)CO)C[C@H](C)[C@@H](CN(C)Cc2ccc(C(F)(F)F)cc2)OCCCC[C@H](C)O3)cc1", "outcome": "inactive"}, {"smiles": "C[C@@H]1CN([C@@H](C)CO)S(=O)(=O)c2ccc(C#Cc3ccc(F)cc3)cc2O[C@H]1CN(C)C(=O)NC1CCCCC1", "outcome": "inactive"}, {"smiles": "COc1ccc(S(=O)(=O)N(C)C[C@@H]2OCCCC[C@H](C)Oc3ccc(NS(=O)(=O)c4ccc(C)cc4)cc3C(=O)N([C@H](C)CO)C[C@@H]2C)cc1", "outcome": "inactive"}, {"smiles": "Cc1ccc(S(=O)(=O)N(C)C[C@@H]2OCCCC[C@@H](C)Oc3ccc(NS(=O)(=O)c4ccc(F)cc4)cc3C(=O)N([C@@H](C)CO)C[C@@H]2C)cc1", "outcome": "inactive"}, {"smiles": "Cc1ccccc1S(=O)(=O)N1CCCCN2[C@H](CO)[C@@H](c3ccc(-c4ccccc4)cc3)[C@H]2C1", "outcome": "inactive"}, {"smiles": "O=C(Nc1cc(F)ccc1F)N1C[C@@H]2[C@H](c3ccccc31)[C@H](CO)N2Cc1ccncc1", "outcome": "inactive"}, {"smiles": "C[C@@H]1CN([C@H](C)CO)C(=O)Cc2cc(NS(=O)(=O)c3ccccc3)ccc2O[C@H]1CN(C)Cc1ccc(Cl)c(Cl)c1", "outcome": "inactive"}, {"smiles": "C[C@H]1CN([C@@H](C)CO)C(=O)c2cc(NC(=O)Cn3cnnn3)ccc2O[C@@H]1CN(C)S(=O)(=O)c1ccc(F)cc1", "outcome": "inactive"}, {"smiles": "COc1cccc(CN(C)C[C@@H]2OCc3ccccc3-c3c(n(C)c4ccccc34)C(=O)N([C@H](C)CO)C[C@H]2C)c1", "outcome": "inactive"}, {"smiles": "C[C@H]1CN([C@@H](C)CO)S(=O)(=O)c2ccc(/C=C/c3ccccc3)cc2O[C@H]1CN(C)C(=O)NC1CCCCC1", "outcome": "inactive"}, {"smiles": "C[C@H]1CN([C@@H](C)CO)C(=O)c2cccc(NC(=O)CCCCCC(=O)Nc3ccccc3N)c2O[C@@H]1CN(C)Cc1ccc(-c2ccccc2)cc1", "outcome": "inactive"}, {"smiles": "C[C@H](CO)N1C[C@H](C)[C@@H](CN(C)C(=O)NC2CCCCC2)Oc2cc(C#Cc3ccc(F)cc3)ccc2S1(=O)=O", "outcome": "inactive"}]}]}
